DT40 TDP1 CPT: growth inhibition of DT40 Tdp1-/-;hTDP1 cells with camptothecin (screen for TDP1 inhibitors). chicken DT40 Tdp1-/-;hTDP1 cells + 20 nM CPT, ATP luminescence, 48 h. Potency, µM (titrated, usually from 46.2 µM), for inactives: top-dose activity change, negative = growth inhibition, hits mostly inhibitors. hit rate 12% among 420,000; further: nearly all actives have a fitted effect of over 55% in size
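Chicken DT40 Tdp1-/- cells complemented with human TDP1, 400 cells/well, exposed to compounds plus 20 nM camptothecin for at least 48 h at 37 C; viability read as ATP content by CellTiter-Glo luminescence.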
DT40 TDP1 no CPT: qHTS for Inhibitors of human tyrosyl-DNA phosphodiesterase 1 (TDP1): qHTS in cells in absence of CPT. DT40 Tdp1-/- hTDP1 cells, no CPT, ATP luminescence, 48 h. Potency, µM (top dose mostly 46.2 µM), for the others: at the highest dose activity change, negative = growth inhibition, usual class: inhibitors. hit rate 15% among 420,000; further: nearly all actives have a fitted effect of over 55% in size
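Compound effects on proliferation are scored in DT40 Tdp1-/-;hTDP1 cells in the absence of CPT. ATP levels (CellTiter-Glo luminescence) are recorded after a ≥48 hr, 37 °C incubation.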
KAT2A inh: GCN5L2 (KAT2A) acetyltransferase inhibition | Q92830 | GCN5L2 HAT assay, ThioGlo1 CoA-SH fluorescence | Potency, µM (highest dose often 58.9 µM), for the others: at the highest dose activity change, negative = inhibition, usual class: inhibitors | hit rate 0.21% among 390,000 | AID 504327
Target sequence (Q92830 whole entry, looked up): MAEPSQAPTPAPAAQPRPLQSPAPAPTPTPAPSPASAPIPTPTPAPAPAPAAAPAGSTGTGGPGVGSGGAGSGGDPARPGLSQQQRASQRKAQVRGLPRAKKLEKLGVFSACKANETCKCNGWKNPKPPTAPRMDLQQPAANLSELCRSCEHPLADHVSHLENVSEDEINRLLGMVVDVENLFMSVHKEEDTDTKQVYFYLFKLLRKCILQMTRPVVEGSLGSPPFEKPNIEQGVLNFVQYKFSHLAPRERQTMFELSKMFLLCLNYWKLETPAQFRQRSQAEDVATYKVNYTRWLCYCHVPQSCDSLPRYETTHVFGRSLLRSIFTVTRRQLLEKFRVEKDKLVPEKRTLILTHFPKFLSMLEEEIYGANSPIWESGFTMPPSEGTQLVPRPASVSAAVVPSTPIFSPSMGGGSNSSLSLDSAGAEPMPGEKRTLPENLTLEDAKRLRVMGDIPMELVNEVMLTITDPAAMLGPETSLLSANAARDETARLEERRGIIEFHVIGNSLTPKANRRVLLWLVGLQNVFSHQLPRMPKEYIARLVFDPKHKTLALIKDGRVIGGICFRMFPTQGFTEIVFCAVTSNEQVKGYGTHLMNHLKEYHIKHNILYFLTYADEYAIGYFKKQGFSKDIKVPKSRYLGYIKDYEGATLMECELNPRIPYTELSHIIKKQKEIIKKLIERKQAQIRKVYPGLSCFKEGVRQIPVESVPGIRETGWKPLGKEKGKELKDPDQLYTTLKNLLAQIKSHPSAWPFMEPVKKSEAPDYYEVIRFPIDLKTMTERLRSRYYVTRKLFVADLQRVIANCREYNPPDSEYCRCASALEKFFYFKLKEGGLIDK
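Preincubate 20nM GCN5L2 with compound 15 min, RT → add 50uM ThioGlo1 + 75uM H3(1-25) + 70uM acetyl-CoA → read fluorescence 0 and 20 min. Primary qHTS; fluorescent artifacts likely.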
TDP1 inh: TDP1 (human) enzyme inhibition | Q9NUW8 | recombinant TDP1, AlphaScreen DNA substrate cleavage | Potency, µM (top dose mostly 130 µM), for the others: top-dose activity change, negative = inhibition, hits mostly inhibitors | hit rate 0.28% among 350,000 | AID 485290; further: nearly all actives have a fitted effect of over 40% in size
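Steps: enzyme plus compound, 15 min RT; add biotin/phosphotyrosine-FITC oligonucleotide (15 nM final), react 5 min; add donor/acceptor beads (10 ug/ml final), 10 min; read AlphaScreen. Tdp1 at 1 nM final.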
VDR inh: blocks the human vitamin D receptor; P11473; VDR-SRC2-3 peptide fluorescence polarization, 2 h; Potency, µM, without a hit: max response, negative = inhibition, hits mostly inhibitors; hit rate 0.93% among 400,000; AID 504847
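VDR–SRC2-3 interaction, FP format. Cmpds 23 nl via pintool, brief spin, 2 h ambient incubation.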
PLK1 PBD inh: PLK1 (human) polo-box domain binding inhibition; hit rate 2.8% among 360,000; AID 720504; P53350; Potency, µM, for the others: max response, negative = inhibition, hits mostly inhibitors; Plk1 PBD binding of FITC phosphopeptide, fluorescence polarization; further: series mostly up to about 57 µM; nearly all actives have a fitted effect of over 65% in size
* hit, by the source's call; ? = inconclusive; · = no result shown; [ ] = remark or other dose. The list is not random: actives were taken first. Their share in the collection is about 18%. The call rests on the fitted dose curve; in most records, active means well fitted curve in the direction sought with a large enough effect; inconclusive means small, poorly fitted or top-dose-only effect, or another doubt; inactive means no such curve, though single readings can be large; an effect the other way counts as inactive or inconclusive. On the % scale 0 is the no-effect control and ±100 the full control effect; potency means the concentration at half of the fitted maximal effect.

SMILES	DT40 TDP1 CPT	DT40 TDP1 no CPT	KAT2A inh	TDP1 inh	VDR inh	PLK1 PBD inh
Cc1ccc(N=Cc2ccc[nH]2)c(O)c1	20.6µM*	?	0.3%	10.0%	-16.1%	-5.8%
COc1ccc(-c2nc(N)ncc2-c2ccccc2)c(O)c1	?	?	-10.7%	·	1.1%	-0.7%
CCC(C(=O)NCc1ccccc1)n1c(-c2ccc3c(c2)CCO3)nc2ccccc21 (centres undefined)	14.6µM*	?	·	·	·	-8.5%
COc1cc(=O)n2c(c1C(=O)NC(C)c1ccco1)CCN(Cc1ccnc3ccccc13)CC2 (centres undefined)	?	-10.8%	·	·	·	·
CCOC(=O)CC(=O)CSc1ccc2nnc(-c3cccc(F)c3)n2n1	-10.5%	-25.9%	0.8%	6.6%	1.5%	-5.1%
Cc1cnc(-n2ncc(C(=O)NCCc3cccnc3)c2C)nc1-c1cccs1	-5.3%[9.04 µM]	20.6µM*	·	·	·	·
C=CC[C@@H](CC(=O)NCCO)C(=O)N[C@H](COC(=O)[C@@H](CC=C)Cc1ccc(F)cc1)Cc1c[nH]c2ccccc12	?	?	-3.4%	6.7%	-24.3%	-5.0%
CCOc1cccc2cc(-c3nc4sc5c(c4c(=O)[nH]3)CCC(C(C)(C)C)C5)c(=O)oc12 (centres undefined)	-6.0%	-3.3%	-4.8%	-7.8%	3.5%	·
Cc1c(Cl)cccc1-n1ncc(C(=O)N2CCC(C)CC2)c1C1CCN(C(=O)OC(C)(C)C)CC1	?	20.6µM*	-0.9%	-1.1%	4.5%	·
Cc1cc2nc(-c3cccc(Br)c3)c(Cc3ccccc3)n2c(C)c1Br	16.4µM*	?	·	·	·	-15.1%
Cc1ccc(NC(=S)NC(NC(=O)c2ccco2)C(Cl)(Cl)Cl)cc1 (centres undefined)	16.4µM*	?	-2.9%	9.3%	-10.9%	-4.2%
COc1cccc(CN(C)C(=O)c2ccc(NC(=O)CC3SC(N4CCCCC4)=NC3=O)cc2)c1OC (centres undefined)	-8.9%	-3.9%	·	·	-9.8%	-1.7%
CCOc1ccc(C(=O)NCCc2sc3nc(-c4ccc(Cl)cc4)nn3c2C)cc1OCC	?	?	-2.6%	-2.6%	7.3%	·
Cc1cc(C)c(C(=O)N2CCC(N3CCC(C(=O)NC(C)C)CC3)CC2)o1	0.4%	4.7%	-6.2%	1.9%	-11.4%	-10.7%
COc1ccccc1NC(=O)C1CCN(C(=O)c2sc3nc[nH]c(=O)c3c2C)CC1	-9.2%	-11.6%	-9.4%	4.4%	-5.8%	·
COc1ccc(/C=N/NC(=O)c2[nH]c3ccc(Br)cc3c2-c2ccccc2)c(C(=O)O)c1OC	-4.6%	-12.2%	-9.9%	1.4%	-28.6%	?
COc1ccc(/C=C/C(=O)OCC(=O)NCc2ccccc2)cc1OC	20.6µM*	16.4µM*	-2.5%	1.9%	-17.7%	-18.3%
COc1ccc2c(c1)C(=O)N1[C@H]3c4cc(C)ccc4OC[C@@H]3[C@H](c3ccccc3)[C@]1(C)C(=O)N2	7.31µM*	10.3µM*	-8.3%	-0.3%	-7.8%	-16.5%
O=C(CSc1nccn1-c1ccccc1)N1CCc2ccccc21	-21.9%	-20.9%	-3.4%	5.3%	14.3%	-9.9%
O=C(CCC(=O)c1ccc(F)cc1)Nc1ccccc1Cl	-18.4%	2.7%	-2.1%	1.9%	-14.8%	26.7µM*
CCCCc1cc2c(cn1)=C(OC(=O)c1ccco1)C(C)(OC(=O)CC)C(=O)C=2 (centres undefined)	·	·	·	14.3%[12.3 µM]	·	·
O=C(NCO)c1cccnc1	-0.1%	-6.0%	-17.4%	4.9%[56.1 µM]	-15.2%	5.8%
CC(C)c1noc2ncc(C(=O)c3cc(Cl)cc(Cl)c3O)cc12	-20.0%	-4.9%	-6.7%	7.1%	-20.8%	-11.4%
CCNC(=O)C1(C)CCCN(Cc2cccc3ccccc23)C1 (centres undefined)	?	?	·	·	·	-3.7%
CCC1(c2ccc(F)cc2)NC(=O)N(CC(=O)Nc2cc(S(=O)(=O)N(C)C)ccc2Cl)C1=O (centres undefined)	?	?	-8.4%	5.0%	-8.1%	-6.3%
SMILES	DT40 TDP1 CPT	DT40 TDP1 no CPT	KAT2A inh	TDP1 inh	VDR inh	PLK1 PBD inh
COc1ccc(S(=O)(=O)Nc2cccc3c2O[C@H](CN(C)Cc2ccc(Oc4ccccc4)cc2)[C@@H](C)CN([C@H](C)CO)C3=O)cc1	16.4µM*	20.6µM*	-8.6%	2.1%	-9.9%	-6.0%
Cc1ccc(S(=O)(=O)Nc2ccc3c(c2)CC(=O)N([C@H](C)CO)C[C@@H](C)[C@H](CN(C)Cc2ccc(-c4ccccc4)cc2)O3)cc1	?	?	-13.5%	4.8%	-22.9%	-5.3%
COc1ccc(C(=O)NCC(c2ccc3c(c2)OCO3)N2CCN(C)CC2)cc1OC (centres undefined)	-12.6%	-10.4%	-2.5%	2.2%	0.2%	·
COc1ccc(Cl)cc1CC1(C)C(=O)Nc2ccc(-c3ccccc3OC)cc21 (centres undefined)	20.6µM*	11.6µM*	·	·	·	3.1%
Cc1ccc2cc(CN(Cc3ccco3)Cc3nnnn3Cc3ccco3)c(=O)[nH]c2c1	?	11.2µM*	·	6.0%	-17.7%	·
CN1CCN(c2ccc(Cl)cc2NC(=O)c2ccc(S(=O)(=O)N(C)C)cc2)CC1	18.4µM*	?	-1.6%	2.5%	-6.2%	-1.9%
NS(=O)(=O)c1ccc(NC(=O)CN2CCCN(S(=O)(=O)c3ccc(F)cc3)CC2)cc1	-7.2%	-28.1%	-7.4%	5.4%	-2.1%	-14.9%
S=c1nc(-c2ccccc2Br)[nH][nH]1	?	-16.5%	?	5.7%	-2.4%	?
Cc1ccc(N(CC(=O)NC2CCCCC2)C(=O)c2ccc(C)s2)cc1	-19.4%	?	3.98µM*	0.0%	-7.5%	-12.9%
CC(=O)Nc1ccc(SC(C)C(=O)NC(N)=O)cc1 (centres undefined)	0.8%	-0.9%	-6.8%	2.3%	-19.7%	23.8µM*
Cc1nnsc1-c1nnc(SCC(=O)c2ccccc2)n1C1CC1	-0.9%	?	?	2.6%	-2.7%	-8.5%
CN(Cc1cccs1)C(=O)c1ccc(S(=O)(=O)N2CCCCC2)cc1	?	?	-4.5%	8.4%	-8.4%	-9.4%
CC1(C)Cc2c(sc3ncnc(NNC(=S)NCc4ccccc4)c23)CO1	?	23.1µM*	-1.3%	-5.4%	-13.2%	-8.1%
CN1C(=O)c2cccc3c(S(=O)(=O)NCCc4ccccc4)ccc1c23	?	20.6µM*	-5.4%	3.7%	8.9%	-3.0%
CCc1ccc(C(C)NC(=O)c2cc(C)oc2C)cc1 (centres undefined)	20.6µM*	23.1µM*	-5.4%	-2.2%	-16.6%	?
OC[C@@H](O)[C@H](O)C(/C=N/Nc1ccccc1)=N\Nc1ccccc1	-25.5%	?	-1.9%	·	-23.1%	-18.8%

Source: PubChem BioAssay
